From PubChem BioAssay
JMJD2A Tudor – inhibitors of human JMJD2A Tudor domain | O75164 | AlphaScreen JMJD2A-Tudor / H3K4me3 peptide binding | Potency, µM (doses to about 114 µM), for the others: top-dose activity change, negative = inhibition, usual class: inhibitors | 390,000 tested, 4.4% active; further: potency means the concentration at half of the fitted maximal effect; on the % scale 0 is the no-effect control and ±100 the full control effect; nearly all actives have a fitted effect of over 50% in size
PI5P4K alpha inh – inhibitors of human PI5P4K alpha | P48426 | PI5P4Kalpha enzyme, ADP-Glo luminescence, 60 min; hits give low values | max response, % | 330,000 tested, 1.2% active; active means max response of -50% or lower; inconclusive means between -30% and -50%; inactive means -30% or higher; further: value at the top dose of about 77 µM; on the % scale 0 is the no-effect control and ±100 the full control effect
Target sequence (P48426 whole entry, looked up): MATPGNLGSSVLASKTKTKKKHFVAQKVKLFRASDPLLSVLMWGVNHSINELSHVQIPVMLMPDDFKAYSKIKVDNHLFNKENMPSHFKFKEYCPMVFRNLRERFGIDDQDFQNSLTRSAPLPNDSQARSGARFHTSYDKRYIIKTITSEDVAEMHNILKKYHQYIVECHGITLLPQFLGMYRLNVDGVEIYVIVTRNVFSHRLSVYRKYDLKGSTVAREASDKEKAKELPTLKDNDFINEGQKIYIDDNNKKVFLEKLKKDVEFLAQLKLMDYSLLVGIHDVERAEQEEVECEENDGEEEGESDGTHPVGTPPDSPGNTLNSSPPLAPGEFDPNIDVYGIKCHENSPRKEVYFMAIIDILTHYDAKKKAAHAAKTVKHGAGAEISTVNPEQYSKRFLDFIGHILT
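Quantitative HTS of the MLSMR library against PI5P4Kalpha with substrate. ATP added last at 5 microM final; room temperature, 60 minutes. Remaining ATP depleted, ADP converted and read as luminescence.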
G9a inh – G9a (human) methyltransferase inhibition | Q96KQ7 | G9a H3K9 monomethylation, AlphaScreen, 2 h | Potency, µM (highest dose often 102 µM), inactives show at the top dose activity, negative = inhibition, hits mostly inhibitors | 350,000 tested, 8.8% active | AID 504332; further: potency means the concentration at half of the fitted maximal effect; on the % scale 0 is the no-effect control and ±100 the full control effect; nearly all actives have a fitted effect of over 75% in size
Target sequence (Q96KQ7 913-1193 limits assumed): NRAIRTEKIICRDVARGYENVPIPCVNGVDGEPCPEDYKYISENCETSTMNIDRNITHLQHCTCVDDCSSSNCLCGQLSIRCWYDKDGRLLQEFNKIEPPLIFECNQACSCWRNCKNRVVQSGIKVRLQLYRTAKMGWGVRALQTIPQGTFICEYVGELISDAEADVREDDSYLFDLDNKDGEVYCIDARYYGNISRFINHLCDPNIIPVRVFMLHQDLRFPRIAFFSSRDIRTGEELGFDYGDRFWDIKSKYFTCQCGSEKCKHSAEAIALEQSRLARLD
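Step 1: enzyme (final 20 nM) with compound, 15 min RT. Step 2: substrate peptide 500 nM and SAM 20 uM, 2 h RT. Step 3: anti-H3K9me1 antibody and AlphaScreen beads, 10 min, then plate read.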
PLK1 PBD inh – PLK1 (human) polo-box domain binding inhibition; 360,000 tested, 2.8% active; P53350; AID 720504; Potency, µM, for the others: max response, negative = inhibition, most hits filed as inhibitors; Plk1 PBD binding of FITC phosphopeptide, fluorescence polarization; further: potency means the concentration at half of the fitted maximal effect; series mostly up to about 57 µM; on the % scale 0 is the no-effect control and ±100 the full control effect; nearly all actives have a fitted effect of over 65% in size
BAZ2B inh – blocks human BAZ2B; Q9UIF8; AlphaScreen BAZ2B-H3K14Ac peptide displacement; Potency, µM (series often up to 114 µM), inactives show at the highest dose activity change, negative = inhibition, usual class: inhibitors; 360,000 tested, 4.4% active; further: potency means the concentration at half of the fitted maximal effect; on the % scale 0 is the no-effect control and ±100 the full control effect; nearly all actives have a fitted effect of over 60% in size
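In this displacement format the biotinylated H3(5-23) peptide acetylated at Lys14 serves as ligand at 50 nM, with BAZ2B at 50 nM in PBS pH 7.4 containing 0.01% Tween-20. Donor and acceptor beads are 10 ug/mL final.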
HP1b binding inh – blocks HP1-beta chromodomain binding to methylated histone tails; P83916; AlphaScreen HP1-beta / biotin-H3K9me3 peptide binding; Potency, µM (series often up to 114 µM), without a hit: top-dose activity change, negative = inhibition, most hits filed as inhibitors; 390,000 tested, 0.56% active; further: potency means the concentration at half of the fitted maximal effect; nearly all actives have a fitted effect of over 70% in size
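HP1-beta protein (50 nM final) preincubated 30 min at room temperature with biotinylated H3(1-18)K9me3 peptide (50 nM) in PBS pH 7.4, 0.01% Tween-20, then compound added for 30 min. AlphaScreen streptavidin donor/nickel chelate acceptor beads (10 ug/mL final), 30 min dark, luminescence read.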
* marks the source's active call; other numbers are inactive results; ? = inconclusive; . = no result shown; ! = not active in a repeat; [ ] = dose if it differs, or a comment. The list is not random: actives were taken first. Their share in the collection is about 12%. Unless noted, the call rests on the fitted dose curve; in most records, active means well fitted curve in the direction sought with a large enough effect; inconclusive means small, poorly fitted or top-dose-only effect, or another doubt; inactive means no such curve, though single readings can be large; an effect the other way counts as inactive or inconclusive.

SMILES	JMJD2A Tudor	PI5P4K alpha inh	G9a inh	PLK1 PBD inh	BAZ2B inh	HP1b binding inh
COc1cc(OC)c(NC(=O)CCNC(=O)Cn2cnc3ccccc3c2=O)cc1Cl	-33%[11.4 µM]	-17	-11%[2.33 µM]	13µM*	7%	-20%
O=C(O)CCC/C=C\C[C@@H]1[C@@H](/C=C/[C@H](O)C2Cc3ccccc3C2)[C@@H](F)C[C@@H]1O	.	.	-4%[59 µM]	.	.	.
CSc1nn(Cc2cccc(Cl)c2)c(N(C(C)=O)C(C)=O)c1S(=O)(=O)c1ccccc1	-11%	.	9%[59 µM]	.	-1%	23%
COc1ccc(/C=C2\Sc3ccc(C(=O)NCC4CCCO4)cc3N(C)C2=O)cc1 (configuration not stated)	?	-3	13µM*	?	-37%	-4%
Cc1c[n+]([O-])n(-c2ccc(C(=O)O)cc2)n1	?	-26	?	-10%	56µM*	6%
O=C(Nc1ccccc1)/C(=C\c1ccccc1)NC(=O)c1ccco1	-5%	-5	.	-9%	-2%	12%
Clc1cccc(OCCN2CCNCC2)c1	18µM*	-3	14µM*	-13%	-33%	?
COc1ccc([C@H]2N[C@]3(CCCN(Cc4ccc(Br)cc4)C3=O)[C@H]3C(=O)N(C)C(=O)[C@@H]23)cc1	.	-7	.	-3%	.	.
Cn1cnc([N+](=O)[O-])c1S(=O)(=O)Oc1cccc2ccccc12	-34%	0	.	8.4µM*	.	-4%
O=Cc1ccc(-c2ccccc2C(=O)O)o1	-3%	13	?	-4%	-22%	11%
CN(C)CCN(C(=O)c1ccc2ccccc2c1)c1nc2cc3c(cc2s1)OCO3	.	-3	.	-19%	.	.
COc1ccc2c(c1)c(C(O)CN1CCC(Cc3ccccc3)CC1)c(C)n2C (configuration not stated)	28µM*	1	?	-2%	35µM*	?
COc1ccc(CN2CCN(C(=O)c3cc(OC)c(OC)c(OC)c3)CC2)cc1OC	2.5µM*	.	10µM*	1%	?	-52%
COc1ccc(NC2=Nc3cccc4cccc2c34)cc1OC	?	.	?	2%	-39%[57.1 µM]	-18%
COc1ccc(N2CCN(C(=O)CC34CC5CC(CC(C5)C3)C4)CC2)c([N+](=O)[O-])c1	28µM*	1	?	-4%	35µM*	?
CC1(OC(=O)c2ccc(Cl)nc2)C(=O)C=C2C=C3CCCN3C=C2C1=O (configuration not stated)	45µM*	?	-32%[59 µM]	?	?	?
CCOc1ccc(NC(=O)c2ccccc2SC)cc1	-18%[11.4 µM]	?	10%	19µM*	16%	6%
Cc1cccc(NC(=O)CN2C(=O)S/C(=C\c3ccc(-c4cccc(C(=O)O)c4C)o3)C2=O)c1	79µM*	-3	13µM*	?	?	?
O=C(Cn1c(=O)ccc2cc(S(=O)(=O)N3CCCC3)ccc21)Nc1ccccc1	-15%	.	4%[59 µM]	.	-2%	12%[57 µM]
CC(=O)N1C(=O)CC(C)N(C(C)=O)c2ccc([N+](=O)[O-])cc21 (configuration not stated)	?	-10	20µM*	-12%	-2%	44%
O=C1NC(=S)N/C1=C\c1cccc([N+](=O)[O-])c1	1%	.	50µM*	-6%	-3%	16%
CCCC(c1nnnn1C(C)(C)CC)N1CCN(C(=O)c2ccco2)CC1 (configuration not stated)	-28%	-2	89µM*	-7%	-8%	6%
COc1ccc(CCNC(=O)c2nc3ncccn3n2)cc1OC	-12%[11.4 µM]	-14	9%[59 µM]	24µM*	5%	-12%
Cc1cc(C)cc(NC(=O)NCc2noc3ccccc23)c1	-17%	.	4%[59 µM]	.	-23%	4%
CC(C)CCn1c(=O)c2sccc2n2c(CCCC(=O)NC3CCC(C)CC3)nnc12 (configuration not stated)	-13%	.	-27%[59 µM]	.	-16%	-2%
SMILES	JMJD2A Tudor	PI5P4K alpha inh	G9a inh	PLK1 PBD inh	BAZ2B inh	HP1b binding inh
CCCCNC(=O)c1cc(-c2ccc(OC)cc2)nc2n[nH]c(-c3cccc([N+](=O)[O-])c3)c12	-10%	.	8%[59 µM]	.	4%	43%
CCCCS(=O)(=O)c1nc(-c2ccc(Br)cc2)cc(-c2ccccc2)c1C#N	-2%	.	27%[59 µM]	.	41%	94%
O=C(NNc1c2ccccc2nc2ccccc12)c1ccc(O)cc1O	40µM*	?	?	2%	20µM*	?
CCCC[n+]1c(-c2ccc(Cl)cc2Cl)csc1Nc1ccccc1	71µM*	0	11µM*	-7%	13µM*	?
O=C(CSc1nc(-c2ccccc2)nc2c1Cc1ccccc1O2)N1CCCCC1	-8%	.	6%[59 µM]	.	-22%	46%
CCc1ccc(OCC(=O)Nc2cc(-c3nc4cc(C)ccc4o3)ccc2C)cc1	-14%	.	?	.	-16%	-1%
Cc1c(C(=O)OCC2CCCO2)[nH]c2c1C(=O)CC(c1ccc(N(C)C)cc1)C2 (configuration not stated)	50µM*	-3	14µM*	-9%	45µM*	-5%
CC(=O)N1c2ccc(S(=O)(=O)NCC3CCC(C(=O)N4CCCCC4)CC3)cc2CC1C (configuration not stated)	-3%	1	31%	-13%	-13%[57.1 µM]	34%
O=c1cc2c(n[nH]1)CCCC2	56µM*	3	?	-6%	?	22%
CC(=O)N1c2ccc(S(=O)(=O)NC(CC(=O)O)c3ccc(Br)cc3)cc2CC1C (configuration not stated)	?	-20	7%	27µM*	-15%[57.1 µM]	18%
Cc1ccc2c(CN3CCCCC3C)cc(=O)oc2c1 (configuration not stated)	-4%	7	8%	-7%	9%	32%
CC(=NNC(=S)N1CC2CCC(CC2)C1)c1ccncn1	14µM*	-6	.	-12%	.	?
C[C@@H]1CN([C@H](C)CO)S(=O)(=O)c2ccc(Br)cc2O[C@H]1CN(C)C(=O)C1CC1	.	-2	.	-6%	.	.
Cc1ccc(-n2c(=O)c3c4c(sc3n(Cc3cc(=O)n5cc(Cl)ccc5n3)c2=O)CCC4)cc1C	-20%	.	6%[59 µM]	.	2%	1%
CSc1nsc(SCC(=O)Nc2ccccc2F)n1	9%	-10	12%	-16%	-2%	21%
O=C(NC(=S)NC(CO)Cc1ccccc1)c1ccc(F)cc1 (configuration not stated)	-23%	4	51%	-4%	8%	15%
c1ccc2c(c1)CCN2CCN1CCc2ccccc21	-29%	-13	3.5µM*	-11%	?	9%
Cc1cccc(CN(C)CCc2ccccn2)c1	3.2µM*	.	?	-1%	?	?
COc1ccc(S(=O)(=O)Cc2ccc(C(=O)N3CCN(c4ccc(Cl)cc4)CC3)o2)cc1	-27%	-2	?	0%	-10%	29%
